# In PubChem BioAssay AID628 (Vanderbilt High Throughput Screening Facility, 2007):
# Hit rate of the full screen: of about 64,000 compounds, about 2,200 (3.4%) were called active. Only a selection was taken, and actives are over-represented in it overall. Unmarked numbers belong to inactive results.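 How the source made its calls: active means calcium fluorescence response, raw or row-and-column corrected B-score, differing from the plate sample mean either way at a set confidence level, mostly lower; inactive means the rest.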
# Biological target: Muscarinic acetylcholine receptor M1 (Rattus norvegicus) (UniProt P08482)
# Test: antagonists of rat M1 muscarinic receptor (AID 628)
# Details: CHO-M1 cells, Fluo-4 calcium, ACh EC80 antagonist mode; at 10 µM; active compounds read low
# Muscarinic acetylcholine receptor M1 (Rattus norvegicus), sequence (P08482 whole entry, looked up): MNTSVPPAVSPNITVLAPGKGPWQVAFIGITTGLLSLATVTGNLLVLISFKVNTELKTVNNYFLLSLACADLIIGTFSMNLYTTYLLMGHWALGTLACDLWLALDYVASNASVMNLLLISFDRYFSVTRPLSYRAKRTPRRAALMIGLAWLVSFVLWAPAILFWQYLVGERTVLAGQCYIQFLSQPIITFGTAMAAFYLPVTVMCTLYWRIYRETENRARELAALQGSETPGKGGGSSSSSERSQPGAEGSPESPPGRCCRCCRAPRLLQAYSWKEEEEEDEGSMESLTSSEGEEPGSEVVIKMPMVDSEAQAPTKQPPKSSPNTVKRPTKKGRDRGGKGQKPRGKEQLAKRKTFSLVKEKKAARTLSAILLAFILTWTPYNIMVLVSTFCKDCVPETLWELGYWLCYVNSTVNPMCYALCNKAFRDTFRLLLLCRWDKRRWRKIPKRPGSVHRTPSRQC
row,SMILES,B-score
1,O=C(CC(Cc1ccccc1)C(=O)O)NCCc1ccc2c(c1)OCO2 (stereo not given),-0.392
2,COc1cc(-c2nn3c(-c4cccc(C)c4)nnc3s2)cc(OC)c1OC,0.799
3,Cc1ccc2cc3cc(C(=O)N4CCCCCC4)oc3nc2c1,-0.434
4,COc1ccc(OC)c(C(=O)c2coc3ccc(OC)cc23)c1,-1.32
5,CCCC(=O)Nc1ccc(Cl)c(NC(=O)c2ccc(Br)o2)c1,0.768
6,Cc1nn(CC(=O)Nc2ccc3c(c2)nc(CN2CCCCC2)n3C)c(=O)c2ccccc12,-0.553
7,COc1ccc(C(CC(=O)O)NC(=O)Cc2ccccc2)cc1 (stereo not given),-0.777
8,O=C(CSc1nnc(-c2cccs2)n1Cc1ccco1)c1ccc2c(c1)OCO2,0.219
9,CCOC(=O)N1CCN(C(=O)C2CCN(S(C)(=O)=O)CC2)CC1,-0.427
10,CCOC(=O)Cn1c(N)c(C(=O)OC)sc1=S,0.106
11,O=c1ccc2cc(S(=O)(=O)N3CCN(c4ccccc4)CC3)ccc2o1,3.23 (active)
12,CCOC(=O)c1[nH]c2ccc(OC)cc2c1NC(=O)CCN1CCN(Cc2ccccc2)CC1,-4.59 (active)
13,CCC(C)(C)n1nnnc1C(c1cccs1)N1CCN(Cc2ccccc2)CC1 (stereo not given),0.103
14,COc1cc(-n2c(C)nc3cc(C(=O)NCc4ccco4)ccc32)cc(OC)c1OC,-0.0298
15,COc1ccccc1N1CCN(C(=O)CSc2nnc(-c3ccoc3C)o2)CC1,-1.48
16,CSCCC(Nc1nc2ccccc2s1)C(=O)O (stereo not given),0.99
17,O=C(NC1=NCCS1)c1ccc(Cl)s1,-2.35 (active)
18,COc1cc(OC)c(C(=O)NC2CCCCCC2)cc1OC,-1.64
19,Cc1c(C(=O)NCC2CCCO2)sc2nc(-c3ccccc3)cn12 (stereo not given),0.0376
20,c1ccc(-c2cc(-c3nnc4sc(-c5ccccn5)nn34)[nH]n2)cc1,-2.66 (active)
21,Cc1cccn2c(=O)c3cc(C(=O)N4COCC4(C)C)n(C)c3nc12,-0.585
22,Cn1c(=O)c(=O)n(C)c2cc(S(=O)(=O)NCCc3ccccc3)ccc21,0.991
23,Cc1ccc2c(c1)NCC(C(=O)NC1CCC(C)CC1)O2 (stereo not given),0.906
24,Cc1ccccc1N1C(=O)C2ON(c3ccccc3)C(c3ccncc3)C2C1=O (stereo not given),-0.292
25,CC(=O)OC(C)C[N+](C)(C)C (stereo not given),-11.2 (active)
26,CCCCNC(=O)CSc1nnc(-c2ccco2)n1C,-0.326
27,CCC1C(C#N)=C(SC)NC2=C1C(=O)CC(C)(C)C2 (stereo not given),-0.0322
28,COc1ccc(NC(C)=O)cc1NC(=O)CN1CCN(C2c3ccccc3-c3ccccc32)CC1,0.0245
29,COc1cccc(-n2cc(C(=O)O)c3ccccc3c2=O)c1,1.31
30,Cc1n[nH]c(C)c1S(=O)(=O)N1CCCC(C(=O)NCC2COc3ccccc3O2)C1 (stereo not given),0.422
